SMILES strings stand for the structures. The campaign covered roughly 16,000 compounds. About 5,800 (36%) were called active. About 23% were inconclusive and are not listed. This is one part of the list. Values without a mark were called inactive. The call rests on the fitted dose curve; in most records, active means well fitted curve in the direction sought with a large enough effect; inconclusive means small, poorly fitted or top-dose-only effect, or effect the other way; inactive means no such curve, though single readings can be large or run the other way. Square brackets hold non-standard residues; d marks the D form. Peptide text beside a SMILES is read from it. * marks the point of attachment. ξ: configuration not given here. Cbz = O=C(OCc1ccccc1)*; ξA = CC(N)C(=O)O
On the % scale 0 is the no-effect control and ±100 the full control effect.

The target in this assay is Cytochrome P450 2C19 (Homo sapiens) (UniProt P33261). As to the kind of experiment: Cytochrome panel assay with activity outcomes. As to conditions: recombinant CYP, pro-luciferin dealkylation, luminescence, p450-cyp2c19; series mostly up to 57.1 µM; activity, negative = inhibition: at the top concentration.
Cytochrome P450 2C19 (Homo sapiens), sequence (P33261 whole entry, looked up): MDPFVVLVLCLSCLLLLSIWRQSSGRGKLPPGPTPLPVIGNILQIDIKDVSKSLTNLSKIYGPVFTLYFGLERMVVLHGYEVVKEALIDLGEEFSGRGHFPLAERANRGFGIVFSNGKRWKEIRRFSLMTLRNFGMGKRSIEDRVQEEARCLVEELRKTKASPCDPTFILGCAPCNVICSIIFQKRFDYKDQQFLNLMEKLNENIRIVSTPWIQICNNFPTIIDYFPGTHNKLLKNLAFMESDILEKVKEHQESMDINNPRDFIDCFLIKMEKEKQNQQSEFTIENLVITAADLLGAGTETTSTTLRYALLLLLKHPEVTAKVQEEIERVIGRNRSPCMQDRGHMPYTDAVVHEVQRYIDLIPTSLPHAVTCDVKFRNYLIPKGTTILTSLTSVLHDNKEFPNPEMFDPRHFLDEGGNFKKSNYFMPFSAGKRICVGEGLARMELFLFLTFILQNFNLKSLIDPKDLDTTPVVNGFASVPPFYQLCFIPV
In the case of `CC(=O)c1cc(C#N)c(Oc2cccc(C(F)(F)F)c2)nc1C`, the AC50 is 11.2 µM (active).

Take `Cc1c(C(=O)NCCC2=CCCCC2)cccc1[N+](=O)[O-]`: the AC50 was 10 µM (active). For `O=C(N/C(=C\c1cccnc1)C(=O)N1CCOCC1)c1cccc(Br)c1`, the “activity, negative = inhibition” value was -4.28%. Consider `CO[C@H]1COC(=O)[C@@H](Cc2ccccc2)NC(=O)[C@@H](C)COC(=O)CCC[C@@H]1C`, for which the activity, negative = inhibition was -15.4% [at 11.4 µM].

Consider `Cc1cc(OCCn2cc(/C(N)=N/O)c3ccccc32)ccc1Cl`, for which the AC50 was 0.708 µM (active). The same measure, in the same setting: next, `COc1ccc2c(c1)C(c1ccc([N+](=O)[O-])cc1)=NNC(c1ccco1)=N2`: 7.08 µM (active). The same measure, in the same setting: next, `CCCCSc1nc(C)cc(NC(=S)Nc2ccc(OC)cc2)n1`: 2.51 µM (active); `C/C(=N\N1CCN(C2c3ccccc3-c3ccccc32)CC1)c1ccncc1`: 3.16 µM (active). Take `O=C(NC1CCCCC1)c1sc(=S)n2c1[nH]c(=O)c1ccccc12`: the AC50 is 4.47 µM (active). Turning to `N#Cc1cccc(-c2ccc3ncnc(N4CCNCC4)c3c2)c1`, the “activity, negative = inhibition” value was -32.6%. For `COc1ccccc1CN(Cc1cc2cc3c(cc2[nH]c1=O)OCCO3)Cc1nnnn1Cc1ccco1`, the AC50 was 7.08 µM (active). For the compound `COc1ccc(NC(=O)C23CC4CC(C2)CC(n2cnc(Br)n2)(C4)C3)c(C)c1`, the “activity, negative = inhibition” value was -20.6%. Take `C=CCNS(=O)(=O)c1cccc2cc(C(=O)O)c(O)cc12`: the “activity, negative = inhibition” value is 16.1%. For `Cc1ccc(S(=O)(=O)ON=C2CCN(S(=O)(=O)c3ccccc3)CC2)cc1`, the “activity, negative = inhibition” value was -29%. With `Cn1c(=O)c(-c2cccs2)nc2cncnc21`, the “activity, negative = inhibition” value is -45.6%.

Regarding `C(=C\c1nnc(-c2cccs2)o1)/c1ccccc1`, the AC50 was 22.4 µM (active). Turning to `S=C(NCCSCc1ccc(Cl)cc1Cl)Nc1ccccc1`, the AC50 was 1.12 µM (active). Turning to `COc1ncc2nc(-c3ccc(F)cc3)c(=O)n(Cc3ccc(F)cc3)c2n1`, the “activity, negative = inhibition” value was 1.23%. As to `COc1ccc(CNC(=O)c2csc(Cc3ccc(OC)cc3)n2)cc1`, the half-maximal activity concentration (AC50) was 8.91 µM (active). For the compound `Cc1ccc(C(=O)c2ccc(CC(=O)O)n2C)cc1`, the activity, negative = inhibition is -10.5% [at 25.6 µM]. On the same count and under the same terms, next, `NS(=O)(=O)c1cc2c(cc1Cl)=NC(CCC(=O)O)=NS=2(=O)O`: 22.1% [at 11.4 µM]. Take `C[C@@H](CN1CCC(Cc2ccccc2)CC1)[C@@H](O)c1ccc(O)cc1`: the “activity, negative = inhibition” value is 18.2%. Regarding `COC(=O)c1cc(C(=O)c2ccc(Cl)cc2Cl)cn1C`, the AC50 is 5.62 µM (active). Turning to `NS(=O)(=O)c1cc(Br)c(N=Nc2ccc(O)c3ncccc23)c(Br)c1`, the activity, negative = inhibition was -10.5% [at 11.4 µM]. As to `COC(=O)CNC(=O)C(C)NC(=O)CNC(=O)OCc1ccccc1` (stereo not drawn) (Cbz-Gly-[ξA]-Gly-OMe), the AC50 is 31.6 µM (active).

As to `CCn1c2ccccc2c2cc(N=C3SC(CC(=O)Nc4ccccc4)C(=O)N3C)ccc21` (configuration not stated), the AC50 is 2 µM (active). For the compound `COc1cccc(-c2ccc3ncnc(NCc4ccc(OC)cc4OC)c3c2)c1`, the AC50 was 10 µM (active). `COC(=O)Nc1nc2ccc(C(=O)c3ccccc3)cc2[nH]1`: the “activity, negative = inhibition” value is -36.1% [at 25.6 µM].

As to `NCCCc1c(-c2ccccc2)nc(N)[nH]c1=O`, the activity, negative = inhibition is -12.9% [at 11.4 µM]. Regarding `Cc1nc(Sc2ccccc2)c(C#N)cc1-c1ccccc1`, the AC50 was 0.631 µM (active). For `CC(C)CN1CCC2(CC1)CCN(C(=O)c1cccc(F)c1)CC2`, the “activity, negative = inhibition” value is -11.2%. Take `CO[C@@H]1COC(=O)[C@@H](C)NC(=O)C/C=C\[C@@H](C)[C@H](NS(=O)(=O)c2ccc(C)cc2)COC(=O)[C@H](C)NC(=O)C/C=C\[C@H]1C`: the activity, negative = inhibition was 1.72% [at 11.4 µM]. Turning to `CCn1c(CC(C)C)n[nH]c1=S`, the “activity, negative = inhibition” value was 16%. Regarding `Cc1ccc(NC(=O)CN2CCC(NC(=O)Cc3ccccc3)CC2)cc1C`, the half-maximal activity concentration (AC50) is 0.0178 µM (active).

Turning to `CS(=O)(=O)N(CC(=O)Nc1c(F)cccc1F)c1ccc(C23CC4CC(CC(C4)C2)C3)cc1`, the AC50 is 11.2 µM (active). Turning to `Cc1ccc(S(=O)(=O)O[C@@H]2[C@H]([C@@H]3COC(C)(C)O3)O[C@H]3OC(C)(C)O[C@@H]32)cc1`, the activity, negative = inhibition is 45.2% [at 11.4 µM].

On to `Cn1c(-c2sc(=S)n(-c3ccccc3)c2N)nc2ccccc21`, for which the concentration at half-maximal activity (AC50) is 1.41 µM (active). On to `O=[N+]([O-])c1ccc(-c2cnc(SCc3ccccc3Cl)[nH]2)cc1`, for which the AC50 was 2.24 µM (active). As to `c1coc(CN2CCN(C(c3cccs3)c3nnnn3C3CCCC3)CC2)c1` (configuration not stated), the AC50 is 10 µM (active).

As for `COc1ccc(C(=O)N2CCC3(CC2)CN(C(=O)NC(C)C)C3)cc1`, the “activity, negative = inhibition” value is 9.55%. Take `CS(=O)(=O)Nc1cccc(-c2ccc3ncnc(NCc4cccnc4)c3c2)c1`: the AC50 was 0.0501 µM (active). For the compound `CN(C)c1ccc(/C=C2/C(=O)Nc3ccccc32)cc1`, the “activity, negative = inhibition” value was -24.9%.

In the case of `O=C(c1ccc([N+](=O)[O-])cc1)[C@@H](Br)[C@@H](Br)c1ccnc2ccccc12`, the AC50 is 1.26 µM (active). For the compound `C[N+](C)(N)Cc1csc(-c2ccc(Cl)cc2)n1`, the activity, negative = inhibition was 8.52% [at 11.4 µM]. On to `COCC(=O)N1CCC2(CCCN(C(=O)Nc3ccccc3)C2)CC1`, for which the AC50 entry was “inactive”. In the case of `CCOC(=O)c1c(NC(=O)CSc2nnnn2C)sc(C)c1C`, the AC50 was 10 µM (active). As to `NC(N)=N/N=C\c1ccc(C2CCNCC2)cc1`, the “activity, negative = inhibition” value was 23.7% [at 11.4 µM]. Same read-out and setting: the result for `CCn1cc(C(=O)O)c(=O)c2cnc(N3CCNCC3)nc21` reads 32.6% [at 25.6 µM]. As for `CC(C)CCn1c(Oc2ccccc2Cl)nc2c1c(=O)n(C)c(=O)n2C`, the AC50 is 15.8 µM (active). For the compound `O=C(N[C@@H](Cc1ccccc1)C(=O)CCl)OCc1ccccc1`, the concentration at half-maximal activity (AC50) was 5.01 µM (active). As for `Cc1ccc(S(=O)(=O)Oc2ccc(C3C4=C(CCCC4=O)OC4=C3C(=O)CCC4)cc2)cc1`, the AC50 was 4.47 µM (active).

For the compound `CCOC(=O)n1c(=O)n(Cc2ccccc2Cl)c2ccccc21`, the AC50 is 0.282 µM (active).

The values are drawn from PubChem BioAssay AID1851 (National Center for Advancing Translational Sciences (NCATS), 2009).
